Source: PubChem BioAssay AID1159580 (chemical genetic matrix, 2015)
About 2,000 (36%) of roughly 5,500 compounds were called active. Inconclusive results (about 18%) are left out. Rule as the data show it: active = normalized growth mostly below about 0.91 (no sharp cut-off); inconclusive = no clear call, values can overlap the other calls; inactive = mostly above about 0.92. Some of the results follow.

Test: chemical genetic growth profiling, strain panel (AID 1159580);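 also: tested at 20 µM; growth read once vehicle control cultures reached saturation at 30 °C; 1 = growth at the plate median or of vehicle wells; lower values mean less growth of the strain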
Settings: growth OD

Measured: normalized growth

CC(=O)Oc1cc(OC(C)=O)c2c(c1)O[C@H](c1ccc(OC(C)=O)c(OC(C)=O)c1)[C@@H](OC(C)=O)C2
inactive: S. cerevisiae deletion strains, locus YJR066W, strain TOR1, hits give low values 0.934 | S. cerevisiae deletion strains, locus YJR075W, strain HOC1, hits give low values 1.01 | S. cerevisiae deletion strains, locus YKL009W, strain mrt4, hits give low values 1.04 | S. cerevisiae deletion strains, locus YKL068W, hits give low values 0.987 | S. cerevisiae deletion strains, locus YKL085W, strain MDH1 (second series), hits give low values 0.983 | S. cerevisiae deletion strains, locus YKL085W, strain MDH1, hits give low values 0.983 | S. cerevisiae deletion strains, locus YKL160W, strain elf1, hits give low values 1 | S. cerevisiae deletion strains, locus YKL190W, strain CNB1, hits give low values 0.997 | S. cerevisiae deletion strains, locus YKR001C, strain vps1, hits give low values 0.97 | S. cerevisiae deletion strains, locus YKR026C, strain gcn3, hits give low values 0.972 | S. cerevisiae deletion strains, locus YKR091W, strain srl3, hits give low values 1 | S. cerevisiae deletion strains, locus YLL001W, strain dnm1, hits give low values 0.992 | S. cerevisiae deletion strains, locus YLL026W, hits give low values 0.995 | S. cerevisiae deletion strains, locus YLL041C, strain sdh2, hits give low values 0.997 | S. cerevisiae deletion strains, locus YLR027C, strain aat2, hits give low values 1.02 | S. cerevisiae deletion strains, locus YLR039C, strain RIC1, hits give low values 1.04 | S. cerevisiae deletion strains, locus YLR058C, strain SHM2, hits give low values 1 | S. cerevisiae deletion strains, locus YLR102C, strain apc9, hits give low values 0.986 | S. cerevisiae deletion strains, locus YLR113W, strain HOG1, hits give low values 0.966 | S. cerevisiae deletion strains, locus YLR221C, strain rsa3, hits give low values 1.01 | S. cerevisiae deletion strains, locus YLR258W, strain gsy2, hits give low values 1 | S. cerevisiae deletion strains, locus YLR262C, strain YPT6 (second series), hits give low values 0.998 | S. cerevisiae deletion strains, locus YLR262C, strain YPT6, hits give low values 1.09 | S. cerevisiae deletion strains, locus YLR268W, strain sec22, hits give low values 0.958 | S. cerevisiae deletion strains, locus YLR320W, strain mms22, hits give low values 0.977 | S. cerevisiae deletion strains, locus YLR330W, strain CHS5, hits give low values 0.995 | S. cerevisiae deletion strains, locus YLR342W, strain FKS1 (second series), hits give low values 0.979 | S. cerevisiae deletion strains, locus YLR342W, strain FKS1, hits give low values 0.994 | S. cerevisiae deletion strains, locus YLR357W, strain rsc2, hits give low values 0.992 | S. cerevisiae deletion strains, locus YLR370C, strain arc18, hits give low values 1.01 | S. cerevisiae deletion strains, locus YLR371W, strain rom2, hits give low values 0.959 | S. cerevisiae deletion strains, locus YLR384C, strain iki3, hits give low values 1 | S. cerevisiae deletion strains, locus YLR418C, strain cdc73, hits give low values 1.03 | S. cerevisiae deletion strains, locus YML016C, strain PPZ1, hits give low values 0.978 | S. cerevisiae deletion strains, locus YML032C, strain rad52, hits give low values 1.01 | S. cerevisiae deletion strains, locus YML120C, strain ndi1, hits give low values 1.01 | S. cerevisiae deletion strains, locus YML124C, strain tub3, hits give low values 0.981 | S. cerevisiae deletion strains, locus YMR058W, strain fet3, hits give low values 1 | S. cerevisiae deletion strains, locus YMR078C, strain ctf18, hits give low values 0.964 | S. cerevisiae deletion strains, locus YMR125W, strain sto1, hits give low values 0.996 | S. cerevisiae deletion strains, locus YMR129W, hits give low values 1 | S. cerevisiae deletion strains, locus YMR205C, strain PFK2, hits give low values 0.972 | S. cerevisiae deletion strains, locus YMR223W, strain ubp8, hits give low values 1 | S. cerevisiae deletion strains, locus YMR231W, strain pep5, hits give low values 1 | S. cerevisiae deletion strains, locus YMR307W, strain GAS1, hits give low values 1.1 | S. cerevisiae deletion strains, locus YNL067W, strain RPL9B, hits give low values 1 | S. cerevisiae deletion strains, locus YNL071W, strain lat1, hits give low values 1.01 | S. cerevisiae deletion strains, locus YNL153C, strain GIM3, hits give low values 1 | S. cerevisiae deletion strains, locus YNL183C, strain NPR1, hits give low values 0.904 | S. cerevisiae deletion strains, locus YNL209W, strain ssb2, hits give low values 1 | S. cerevisiae deletion strains, locus YNL233W, strain BNI4, hits give low values 0.983 | S. cerevisiae deletion strains, locus YNL248C, strain rpa49, hits give low values 1.01 | S. cerevisiae deletion strains, locus YNL250W, strain rad50, hits give low values 0.977 | S. cerevisiae deletion strains, locus YNL271C, strain bni1, hits give low values 0.975 | S. cerevisiae deletion strains, locus YNL298W, strain CLA4, hits give low values 0.979 | S. cerevisiae deletion strains, locus YNL307C, strain MCK1, hits give low values 0.98 | S. cerevisiae deletion strains, locus YNL322C, strain KRE1 (second series), hits give low values 0.997 | S. cerevisiae deletion strains, locus YNL322C, strain KRE1, hits give low values 0.998 | S. cerevisiae deletion strains, locus YNR049C, strain mso1, hits give low values 0.995 | S. cerevisiae deletion strains, locus YNR052C, strain pop2, hits give low values 0.981 | S. cerevisiae deletion strains, locus YOL012C, strain htz1 0.674 | S. cerevisiae deletion strains, locus YOL147C, strain pex11, hits give low values 1 | S. cerevisiae deletion strains, locus YOR001W, strain rrp6, hits give low values 0.997 | S. cerevisiae deletion strains, locus YOR061W, strain CKA2, hits give low values 0.977 | S. cerevisiae deletion strains, locus YOR069W, strain VPS5, hits give low values 0.989 | S. cerevisiae deletion strains, locus YOR070C, strain gyp1, hits give low values 1 | S. cerevisiae deletion strains, locus YOR080W, strain dia2, hits give low values 0.998 | S. cerevisiae deletion strains, locus YOR083W, strain WHI5, hits give low values 1.01 | S. cerevisiae deletion strains, locus YOR106W, strain vam3, hits give low values 1 | S. cerevisiae deletion strains, locus YOR136W, strain idh2, hits give low values 0.965 | S. cerevisiae deletion strains, locus YOR144C, strain elg1, hits give low values 0.982 | S. cerevisiae deletion strains, locus YOR184W, strain ser1, hits give low values 0.986 | S. cerevisiae deletion strains, locus YOR231W, strain MKK1, hits give low values 0.974 | S. cerevisiae deletion strains, locus YOR265W, strain rbl2, hits give low values 1 | S. cerevisiae deletion strains, locus YOR270C, strain vph1, hits give low values 0.988 | S. cerevisiae deletion strains, locus YOR290C, strain snf2, hits give low values 0.961 | S. cerevisiae deletion strains, locus YOR316C, strain cot1, hits give low values 0.986 | S. cerevisiae deletion strains, locus YPL051W, strain arl3, hits give low values 1.01 | S. cerevisiae deletion strains, locus YPL055C, strain LGE1, hits give low values 0.999 | S. cerevisiae deletion strains, locus YPL078C, strain atp4, hits give low values 1.02 | S. cerevisiae deletion strains, locus YPL106C, strain sse1, hits give low values 0.996 | S. cerevisiae deletion strains, locus YPL240C, strain hsp82, hits give low values 0.992 | S. cerevisiae deletion strains, locus YPL241C, strain CIN2, hits give low values 0.999 | S. cerevisiae deletion strains, locus YPL256C, strain CLN2, hits give low values 0.974 | S. cerevisiae deletion strains, locus YPR119W, strain clb2, hits give low values 0.979 | S. cerevisiae deletion strains, locus YPR141C, strain kar3, hits give low values 0.981 | S. cerevisiae deletion strains, locus YPR163C, strain tif3, hits give low values 0.994 | S. cerevisiae deletion strains, locus YPR167C, strain met16, hits give low values 0.978 | S. cerevisiae deletion strains, strain wtn01, hits give low values 0.951 | S. cerevisiae strains, strain wild type, hits give low values 0.993
